Source: PubChem
Sm TGR inh: inhibitors of Schistosoma mansoni thioredoxin glutathione reductase | purified TGR, DTNB reduction, TNB absorbance 405 nm | Potency, µM (doses to about 114 µM), for the others: at the highest dose activity change, negative = inhibition, hits mostly inhibitors | 360,000 tested, 3% active; active = well fitted inhibition curve with a large enough effect; inconclusive = small, poorly fitted or top-dose-only effect; inactive = no such curve, though single readings can be large or run the other way; also: % is scaled to controls: 0 for no effect and ±100 for the full control effect; nearly all actives have a fitted effect of over 60% in size
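TGR 20 nM + NADPH 100 uM (dispensed conc.), cpd preinc 15 min RT; start with NADPH (500 uM addition) then DTNB (15 mM addition). Kinetic TNB absorbance, 405 nm filter. Four-parameter Hill fit across titration.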
SARS PLpro yeast: inhibitors of SARS-CoV papain-like protease in yeast | S. cerevisiae expressing SARS-CoV PLpro, growth rescue | Potency, µM (top dose mostly 32.9 µM), without a hit: top-dose activity, positive = growth rescue, usual class: activators | 330,000 tested, 0.19% active | AID 485353; calls by dose curve; also: 0% is about no effect; nearly all actives have a fitted effect of over 55% in size
* marks the source's active call; other numbers are inactive results; u = inconclusive; x = no result shown; [ ] = dose if it differs, or a comment. This is a sample that favours compounds with a hit; in the whole collection about 3% have one here. Potency is read from the fitted curve at half-maximal effect.

SMILES	Sm TGR inh	SARS PLpro yeast
CCc1ccc(Oc2c(C(F)(F)F)oc3c(CN4CCN(C)CC4)c(O)ccc3c2=O)cc1	-4.3%	x
COc1ccc(C(=O)NCC23C=CC(O2)C2C(=O)N(Cc4ccccc4)C(=O)C23)cc1 (centres undefined)	3.55µM*	-30.5%
O=C(Nc1ccc(S(=O)(=O)N2CCOCC2)cc1)c1ccc([N+](=O)[O-])o1	28.2µM*	-1.9%
CCOC(=O)C1CCCN(c2c(N3CCOCC3)c(=O)c2=O)C1 (centres undefined)	3.3%	1.9%
COc1cccc(C(=O)NCCSc2c(-c3ccc(F)cc3)[nH]c3ccccc23)c1OC	5.1%	x
O=C(O)CCc1ccc(-c2ccc(Cl)cc2)n1CCC(=O)O	22.4µM*	-5.0%
O=C(COc1ccc(Cl)cc1)NCC(c1ccco1)S(=O)(=O)c1ccc(F)cc1 (centres undefined)	25.1µM*	x
Cc1ccc(S(=O)(=O)/N=C(/Nc2ccc([N+](=O)[O-])cc2)c2ccccc2)cc1	-10.1%	-0.3%
O=C(c1cc2cc(Cl)ccc2[nH]1)N1CCN(C(=O)c2ccco2)CC1	15.8µM*	u
CO/N=C(/C(=O)N[C@@H]1C(=O)N2C(C(=O)O)=CCS[C@H]12)c1cnc(N)s1	-26.9%	3.0%
COc1ccc(NC(=O)c2ccc(-c3ccc(C(C)=O)cc3)o2)cn1	-23.7%	-3.1%
COc1ccccc1C(=O)N(c1ccc(C)cc1)S(=O)(=O)c1ccc(Cl)cc1	9.1%	x
CCOc1ccc(N(CC(=O)NCc2ccco2)S(=O)(=O)c2ccc(OC)c(OC)c2)cc1	31.6µM*	-0.7%
Cc1ccc(CN(C)C(=O)c2ccccc2Oc2ccccc2)o1	7.94µM*	-2.3%
CCOC(=O)c1ccccc1NC(=O)c1sc2nc3n(c(=O)c2c1C)CCCCC3	-0.7%	x
Cc1ccc(C(=O)O)cc1-c1ccc(C=C2C(=O)c3ccccc3C2=O)o1	44.7µM*	-0.3%
COc1ccc(-c2noc(CC(=O)N(C)c3cc(Cl)c(OC)cc3OC)n2)cc1	-1.0%	x
CCc1ccc(C(=O)c2cn(CC(=O)Nc3ccc4c(c3)OCO4)c3ccc(CC)cc3c2=O)cc1	2.6%	x
CC1C2(C)OCC(C#N)(C(=N)O2)C1(C#N)C#N (centres undefined)	12.6µM*	1.1%
Cc1nc2nc(NC(=O)c3ccc(C(C)(C)C)cc3)[nH]n2c(=O)c1C	-5.0%	x
CC(=O)Nc1ccc(NC(=O)CCc2ccc(C)o2)cc1	-2.5%	-0.6%
Cn1cccc1/C=N/N1CCN(c2ccccc2)CC1	44.7µM*	-1.4%
Nc1ncnc(Sc2ccccc2)c1[N+](=O)[O-]	12.6µM*	27.2%
Cc1cc(C)c(NC(=O)Cn2c(=O)n(CCC(=O)NCc3ccc4c(c3)OCO4)c(=O)c3ccccc32)c(C)c1	0.8%	x
O=C(C1CC1)N1CCc2cc(Br)cc(S(=O)(=O)N3CCN(c4cccc(C(F)(F)F)c4)CC3)c21	-0.1%	x
SMILES	Sm TGR inh	SARS PLpro yeast
CCOC(=O)c1c(C)nn(-c2ccc(NC(=O)c3c(C)noc3C)cc2)c1C	15.4%	0.3%
O=C1/C(=C/c2cccs2)NC(=S)N1C1CC1	1.7%	-0.3%
CCN(CCCNC(=O)c1cc2c(=O)n(C)c3ccccc3c2s1)Cc1ccccc1	-19.5%	x
CCn1nc(C)cc1C(=O)Sc1ccc(Cl)cc1Cl	3.55µM*	-1.8%
Cc1[nH]c2ccccc2c1C1N2CC3(C)CN1CC(C)(C2)C3=O (centres undefined)	9.6%	x
CCN1CCN(c2ncnc3c2sc2nc(N4CCOCC4)c4c(c23)CCC4)CC1	-4.8%	2.9%
CCOc1ccc(C(c2c(O)cc(C)n(CCOC)c2=O)N2CCN(c3ccc(F)cc3)CC2)cc1 (centres undefined)	5.62µM*	x
CCCCOC(=O)c1ccc(NC(=O)c2csnn2)cc1	-8.2%	x
CC(C)c1ccc(S(=O)(=O)/N=C2/C=C(Sc3ncn[nH]3)C(=O)c3ccccc32)cc1	0.282µM*	-84.0%
COC(=O)c1ccccc1NC(=O)CN(CCc1ccccc1)S(C)(=O)=O	-0.1%	x
O=C(NCc1ccco1)c1ccc(C(F)(F)F)cc1	1.7%	-9.3%
Cc1ccc(C)c(N(C)C(=O)Cc2c(C(=O)O)[nH]c3ccc(Cl)cc23)c1	6.4%	x
COc1ccccc1-c1cc(C(F)(F)F)nc(S(=O)(=O)CCCC(=O)N2CCOCC2)n1	31.6µM*	0.8%
COc1ccc(/C=C/C(=O)OCC(=O)N2CC(=O)Nc3ccccc32)cc1S(=O)(=O)N1CCOCC1	-6.3%	-1.5%
COC(=O)c1ccc(NC(=O)CCS(=O)(=O)c2ccc(Br)s2)cc1	-29.2%	-10.1%
CCCn1c2ccccc2c2cnn(CC(=O)NCC3CCN(Cc4ccc(F)cc4)CC3)c(=O)c21	-11.0%	x
CC(=O)Nc1ccc2nc3c(=O)[nH]c(=O)[nH]c3nc2c1	-12.6%	x
O=C(O)/C(=C/c1ccco1)NC(=O)c1ccc(Br)o1	u	-0.9%
COc1ccc2c(c1)NC(C)(C)C=C2C	39.8µM*	-3.5%
COc1cccc(-c2cn3c(n2)sc2cc(C(=O)NCCCc4ccccc4)ccc23)c1	1.2%	x
Cc1cccc(NCc2ccc(O)c3ncccc23)c1C	0.112µM*	3.8%
